In the supplement of paper PMC12282887:
± gives the standard deviation of the averaged measurements.

Assays:
Assay in all cases: promoter activity interaction Z-score (Lux/OD deviation from empty-vector control); higher = stronger promoter induction by the compound
[1] = test system: E. coli BW25113 acrABp lux reporter
Outline: (§1)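 E. coli BW25113 (wild type or marA, soxS or rob deletion) carrying low-copy luxCDABE promoter reporters grew in 40 µl LB Lennox in 384-well plates at 37°C. Each compound was tested at four 1:2 dilutions in biological duplicates. OD600 and luminescence were read every 30 min for 12 h. Areas were taken over 0–8 h (wild type) or 1–9 h (mutants), and wells below 10% of median growth area were removed. The score is the Z-transformed residual of growth-normalised luminescence fitted against the empty-vector control.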

[2] = test system: E. coli BW25113 marRABp lux reporter
Outline: as §1

[3] = test system: E. coli BW25113 micFp lux reporter
Outline: as §1

[4] = test system: E. coli BW25113 ompFp lux reporter
Outline: as §1

[5] = test system: E. coli BW25113 robp lux reporter
Outline: as §1

[6] = test system: E. coli BW25113 soxSp lux reporter
Outline: as §1

[7] = test system: E. coli BW25113 tolCp lux reporter
Outline: as §1

[8] = 23.5 µg/ml, genetic background: wild type
[9] = 23.5 µg/ml, genetic background: ΔmarA
[10] = 23.5 µg/ml, genetic background: Δrob
[11] = 23.5 µg/ml, genetic background: ΔsoxS
[12] = 47.1 µg/ml, genetic background: wild type
[13] = 47.1 µg/ml, genetic background: ΔmarA
[14] = 47.1 µg/ml, genetic background: Δrob
[15] = 47.1 µg/ml, genetic background: ΔsoxS
[16] = 94.1 µg/ml, genetic background: wild type
[17] = 94.1 µg/ml, genetic background: ΔmarA
[18] = 94.1 µg/ml, genetic background: Δrob
[19] = 94.1 µg/ml, genetic background: ΔsoxS
[20] = 188.3 µg/ml, genetic background: wild type
[21] = 188.3 µg/ml, genetic background: ΔmarA
[22] = 188.3 µg/ml, genetic background: Δrob
[23] = 188.3 µg/ml, genetic background: ΔsoxS

C[C@H](CCC(=O)O)[C@H]1CC[C@H]2[C@@H]3CC[C@@H]4C[C@H](O)CC[C@]4(C)[C@H]3CC[C@]12C [Lithocholic acid]
promoter activity interaction Z-score [1, 8]: 0.128 ± 0.083 | promoter activity interaction Z-score [1, 9]: 1.34 ± 2.3 | promoter activity interaction Z-score [1, 10]: 0.0671 ± 0.095 | promoter activity interaction Z-score [1, 11]: -0.142 ± 0.031 | promoter activity interaction Z-score [1, 12]: 0.171 ± 0.17 | promoter activity interaction Z-score [1, 13]: 0.66 ± 0.77 | promoter activity interaction Z-score [1, 14]: 0.304 ± 0.021 | promoter activity interaction Z-score [1, 15]: -0.0227 ± 0.072 | promoter activity interaction Z-score [1, 16]: -0.00199 ± 0.34 | promoter activity interaction Z-score [1, 17]: 0.576 ± 0.88 | promoter activity interaction Z-score [1, 18]: -0.304 ± 0.19 | promoter activity interaction Z-score [1, 19]: -0.652 ± 0.55 | promoter activity interaction Z-score [1, 20]: -0.12 ± 0.18 | promoter activity interaction Z-score [1, 21]: 0.897 ± 2.2 | promoter activity interaction Z-score [1, 22]: -0.207 ± 0.095 | promoter activity interaction Z-score [1, 23]: -0.566 ± 1.5 | promoter activity interaction Z-score [2, 8]: 0.0125 ± 0.049 | promoter activity interaction Z-score [2, 9]: 0.215 ± 0.24 | promoter activity interaction Z-score [2, 10]: 0.171 ± 0.16 | promoter activity interaction Z-score [2, 11]: -0.00159 ± 0.033 | promoter activity interaction Z-score [2, 12]: 0.0767 ± 0.14 | promoter activity interaction Z-score [2, 13]: 0.199 ± 0.2 | promoter activity interaction Z-score [2, 14]: 0.159 ± 0.08 | promoter activity interaction Z-score [2, 15]: 0.29 ± 0.41 | promoter activity interaction Z-score [2, 16]: -0.14 ± 0.0041 | promoter activity interaction Z-score [2, 17]: -0.0736 ± 0.21 | promoter activity interaction Z-score [2, 18]: 0.0252 ± 0.008 | promoter activity interaction Z-score [2, 19]: -0.23 ± 0.21 | promoter activity interaction Z-score [2, 20]: -0.189 ± 0.024 | promoter activity interaction Z-score [2, 21]: 0.0134 ± 0.26 | promoter activity interaction Z-score [2, 22]: 0.123 ± 0.086 | promoter activity interaction Z-score [2, 23]: 0.0918 ± 0.55 | promoter activity interaction Z-score [3, 8]: -0.113 ± 0.26 | promoter activity interaction Z-score [3, 9]: 0.16 ± 0.35 | promoter activity interaction Z-score [3, 10]: 0.238 ± 0.17 | promoter activity interaction Z-score [3, 11]: -0.193 ± 0.12 | promoter activity interaction Z-score [3, 12]: 0.314 ± 0.66 | promoter activity interaction Z-score [3, 13]: 0.226 ± 0.41 | promoter activity interaction Z-score [3, 14]: 0.0535 ± 0.017 | promoter activity interaction Z-score [3, 15]: 0.243 ± 0.36 | promoter activity interaction Z-score [3, 16]: 0.275 ± 0.18 | promoter activity interaction Z-score [3, 17]: 0.187 ± 0.33 | promoter activity interaction Z-score [3, 18]: 0.0887 ± 0.27 | promoter activity interaction Z-score [3, 19]: -0.363 ± 0.17 | promoter activity interaction Z-score [3, 20]: -0.215 ± 0.76 | promoter activity interaction Z-score [3, 21]: 0.379 ± 0.47 | promoter activity interaction Z-score [3, 22]: -0.0294 ± 0.12 | promoter activity interaction Z-score [3, 23]: -0.253 ± 0.14 | promoter activity interaction Z-score [4, 8]: -0.331 ± 0.28 | promoter activity interaction Z-score [4, 9]: 0.388 ± 0.35 | promoter activity interaction Z-score [4, 10]: 0.233 ± 0.41 | promoter activity interaction Z-score [4, 11]: -0.266 ± 0.66 | promoter activity interaction Z-score [4, 12]: -0.361 ± 0.42 | promoter activity interaction Z-score [4, 13]: -0.326 ± 0.22 | promoter activity interaction Z-score [4, 14]: 0.512 ± 0.58 | promoter activity interaction Z-score [4, 15]: 0.0216 ± 0.97 | promoter activity interaction Z-score [4, 16]: -1.02 ± 0.35 | promoter activity interaction Z-score [4, 17]: -0.0279 ± 0.11 | promoter activity interaction Z-score [4, 18]: -0.2 ± 0.59 | promoter activity interaction Z-score [4, 19]: -1.15 ± 0.78 | promoter activity interaction Z-score [4, 20]: -0.885 ± 0.27 | promoter activity interaction Z-score [4, 21]: -0.942 ± 0.53 | promoter activity interaction Z-score [4, 22]: -0.571 ± 0.34 | promoter activity interaction Z-score [4, 23]: -0.828 ± 0.72 | promoter activity interaction Z-score [5, 8]: 0.566 ± 0.055 | promoter activity interaction Z-score [5, 9]: 1.44 ± 0.64 | promoter activity interaction Z-score [5, 10]: 0.487 ± 0.029 | promoter activity interaction Z-score [5, 11]: 0.99 ± 0.62 | promoter activity interaction Z-score [5, 12]: -0.0796 ± 0.041 | promoter activity interaction Z-score [5, 13]: 0.19 ± 0.14 | promoter activity interaction Z-score [5, 14]: 0.443 ± 0.039 | promoter activity interaction Z-score [5, 15]: 1.04 ± 0.47 | promoter activity interaction Z-score [5, 16]: -0.0166 ± 0.45 | promoter activity interaction Z-score [5, 17]: 1.08 ± 0.44 | promoter activity interaction Z-score [5, 18]: 0.223 ± 0.44 | promoter activity interaction Z-score [5, 19]: 0.195 ± 0.21 | promoter activity interaction Z-score [5, 20]: -0.492 ± 1.1 | promoter activity interaction Z-score [5, 21]: 0.59 ± 0.34 | promoter activity interaction Z-score [5, 22]: 0.0946 ± 0.17 | promoter activity interaction Z-score [5, 23]: 0.391 ± 0.17 | promoter activity interaction Z-score [6, 8]: 0.313 ± 0.3 | promoter activity interaction Z-score [6, 9]: -0.0502 ± 0.087 | promoter activity interaction Z-score [6, 10]: 0.0422 ± 0.029 | promoter activity interaction Z-score [6, 11]: 0.057 ± 0.13 | promoter activity interaction Z-score [6, 12]: -0.126 ± 0.1 | promoter activity interaction Z-score [6, 13]: -0.195 ± 0.067 | promoter activity interaction Z-score [6, 14]: 0.0214 ± 0.095 | promoter activity interaction Z-score [6, 15]: -0.0763 ± 0.36 | promoter activity interaction Z-score [6, 16]: -0.137 ± 0.33 | promoter activity interaction Z-score [6, 17]: -0.217 ± 0.014 | promoter activity interaction Z-score [6, 18]: -0.165 ± 0.32 | promoter activity interaction Z-score [6, 19]: -0.531 ± 0.61 | promoter activity interaction Z-score [6, 20]: -0.578 ± 0.011 | promoter activity interaction Z-score [6, 21]: -0.284 ± 0.089 | promoter activity interaction Z-score [6, 22]: -0.408 ± 0.33 | promoter activity interaction Z-score [6, 23]: -0.418 ± 0.97 | promoter activity interaction Z-score [7, 8]: 0.238 ± 0.82 | promoter activity interaction Z-score [7, 9]: 1.52 ± 0.56 | promoter activity interaction Z-score [7, 10]: 0.914 ± 0.84 | promoter activity interaction Z-score [7, 11]: 0.608 ± 1.3 | promoter activity interaction Z-score [7, 12]: -0.0238 ± 0.039 | promoter activity interaction Z-score [7, 13]: 0.952 ± 0.099 | promoter activity interaction Z-score [7, 14]: 1.24 ± 0.98 | promoter activity interaction Z-score [7, 15]: 1.3 ± 0.12 | promoter activity interaction Z-score [7, 16]: 0.429 ± 0.87 | promoter activity interaction Z-score [7, 17]: 1.04 ± 0.5 | promoter activity interaction Z-score [7, 18]: 0.552 ± 0.78 | promoter activity interaction Z-score [7, 19]: 0.284 ± 0.072 | promoter activity interaction Z-score [7, 20]: 0.995 ± 0.41 | promoter activity interaction Z-score [7, 21]: 0.554 ± 0.33 | promoter activity interaction Z-score [7, 22]: 0.54 ± 0.74 | promoter activity interaction Z-score [7, 23]: 0.774 ± 1.2
